# IL1B secr inh – qHTS for Inhibitors of Inflammasome Signaling: IL-1-beta AlphaLISA Primary Screen; THP-1 LPS/ATP IL-1B secretion, AlphaLISA, 16 h; active compounds read low; activity change, % at 57.5 µM; 4.7% of 360,000 active; AID 743279, 2014; in the data active = activity change below about -50%; inconclusive = mostly about -30% to -49%
#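 THP-1 cells pretreated 1 hr with compounds (up to 57.5 uM final), then stimulated with LPS (250 ng/mL final) plus ATP (1.25 mM final); secreted IL-1B measured by AlphaLISA after 16 hr, decreased signal indicating inhibition.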
# RORg inh – qHTS for inhibitors of ROR gamma transcriptional activity | Nuclear receptor ROR-gamma (Mus musculus), P51450 | Drosophila S2 Gal4-RORgamma UAS-luciferase reporter, 20 h | Potency, µM (titrated, usually from 53.6 µM), hits mostly inhibitors | 5.4% of 310,000 active | AID 2551, 2010; note: nearly all actives have a fitted effect of over 60% in size
# Target sequence (P51450 whole entry, looked up, the tested form may be a part): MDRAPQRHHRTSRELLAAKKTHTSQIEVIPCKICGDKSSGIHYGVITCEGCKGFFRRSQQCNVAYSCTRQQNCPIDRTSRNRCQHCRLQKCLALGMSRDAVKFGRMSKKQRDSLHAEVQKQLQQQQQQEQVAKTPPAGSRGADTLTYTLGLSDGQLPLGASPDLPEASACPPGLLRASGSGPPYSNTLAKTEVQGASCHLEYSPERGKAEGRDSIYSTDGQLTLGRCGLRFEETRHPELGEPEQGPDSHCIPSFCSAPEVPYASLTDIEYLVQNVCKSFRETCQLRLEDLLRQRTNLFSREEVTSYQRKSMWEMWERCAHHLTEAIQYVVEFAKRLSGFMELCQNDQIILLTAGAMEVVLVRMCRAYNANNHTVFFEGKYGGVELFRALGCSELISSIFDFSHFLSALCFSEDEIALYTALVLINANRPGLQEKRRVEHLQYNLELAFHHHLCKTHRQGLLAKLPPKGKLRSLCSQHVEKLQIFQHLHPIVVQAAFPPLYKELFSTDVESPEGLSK
#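 Schneider cells (Drosophila), stable Gal4 DBD–ROR gamma + UAS-luc; 1 hr cmpd preincubation; Cu2+ induction 700 uM final; 20 hr ambient; luminescence.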
# MCF10A rerep – A quantitative high throughput screen for small molecules that induce DNA re-replication in MCF 10a normal breast cells | MCF 10A DNA re-replication, Hoechst nuclear intensity, 48 h | Potency, µM (doses to about 46.1 µM), usual class: activators | 2.9% of 350,000 active; note: nearly all actives have a fitted effect of over 50% in size
# VP16 counter – VP16 counterscreen qHTS for inhibitors of ROR gamma transcriptional activity; Potency, µM (series often up to 53.6 µM), usual class: inhibitors; Drosophila S2 Gal4-VP16 UAS-luciferase, luminescence, 20 h; 3.5% of 310,000 active;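 note: Gal4-VP16 expression switched on by copper sulfate through the metallothionein promoter; nearly all actives have a fitted effect of over 50% in size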
# SW480 rereplic – A quantitative high throughput screen for small molecules that induce DNA re-replication in SW480 colon adenocarcinoma cells | SW480 DNA re-replication, Hoechst DNA content imaging, 48 h | Potency, µM (titrated, usually from 46.1 µM), usual class: activators | 1.8% of 340,000 active | AID 624297, 2012; note: nearly all actives have a fitted effect of over 55% in size
#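 Image-based DNA-content assay: after two days of treatment, nuclei were labelled with the DNA dye Hoechst and imaged, and hits were compounds raising the count of nuclei showing high fluorescence intensity.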
# A number is an active result; 0 = inactive; ? = inconclusive; - = no result given; ! = repeats disagree; [ ] = another dose, or the depositor's remark. Compounds with a hit are over-represented: about 11% of the library has one in this group of screens. Unless noted, calls come from the whole dose curve; as a rule, active = well fitted curve in the direction sought with a large enough effect; inconclusive = small, poorly fitted or top-dose-only effect, or another doubt; inactive = no such curve, though single readings can be large; an effect the other way counts as inactive or inconclusive.
SMILES,IL1B secr inh,RORg inh,MCF10A rerep,VP16 counter,SW480 rereplic
C[C@H](NC(=O)c1ccccc1)C(=O)N1CCN(c2ccccc2)CC1,0,0,0,0,0
COc1ccc(N2C(=O)/C(=C/c3cccs3)NC2=S)cc1,0,10µM,0,?,0
O=C(/C=C/c1ccc(Cl)cc1)Nc1ccc(CN2CCOCC2)cc1,-51,0,0,0,?
COc1ccc(NC(=O)NNC(=O)COc2ccc([N+](=O)[O-])c(C)c2)cc1OC,0,0,0,0,0
CCOc1ccc2ncc(S(=O)(=O)c3ccccc3)c(N3CCN(c4ccccc4)CC3)c2c1,0,-,0,-,0
Cc1ccccc1NC(=O)NCCc1ccc(Cl)cc1,0,0,?,0,0
CC(c1nc2ccccc2[nH]1)n1c(=O)c(-c2cccnc2)nc2ccccc21 (stereo not given),-88.2,-,-,-,-
CC(/C=N/NC(=O)c1cc(-c2ccc(Cl)cc2)nc2ccccc12)=C\c1ccco1,0,0,0.651µM,0,5.17µM
Cc1ccc(N(CC(=O)NCc2ccco2)C(=O)CNS(=O)(=O)c2ccc(F)cc2)c(C)c1,-94.7,0,0,0,0
Cc1ccnc(NC(=S)NC(=O)c2cccs2)c1,0,2.2µM,0,4µM,0
CC1(C)CC2CC(C)(CN2C(=S)Nc2ccccc2)C1 (stereo not given),0,?,0,0,0
CCC[C@H](N[C@@H](C)C(=O)N1[C@@H]2CCCC[C@H]2C[C@H]1C(=O)O)C(=O)OCC,-,0,-,0,-
O=C(Nc1ccc(Cl)cc1)c1csc([C@@H]2C[C@H](O)[C@@H](CO)O2)n1,0,-,-,-,-
COc1ccc(NC(=O)CC2CC3CCC2C3)cc1S(=O)(=O)N1CCOCC1 (stereo not given),0,-,0,-,0
Cc1ccc(N/C=C/C(=O)c2cccs2)cc1,0,?,0,8.91µM,0
N#C/C(=C\c1c[nH]c2ccc(Br)cc12)c1ccccn1,-84,0,?,0,?
CCCn1cc(CN2CCC(C(=O)Nc3cccc(-c4cscn4)c3)CC2)c(C)n1,-72,0,0,0,0
Cc1cccc(CCN2C(N(C)C)=NC[C@@H]2CC(C)C)c1,0,-,0,-,0
O=C(Nc1cccn(Cc2c(Cl)cccc2Cl)c1=O)c1c(Cl)cccc1Cl,?,0,0,0,0
N#CCN(C(=O)CSc1nnc(C2CC2)n1C1CC1)c1ccccc1,0,-,-,-,-
CC1Cc2ccccc2N1C(=O)c1ccc(N2CCCC2)c([N+](=O)[O-])c1 (stereo not given),-82,?,?,?,?
COC(=O)C1=C(C)N=C2SC(C#N)=C(N)N2C1c1ccc(OC)cc1 (stereo not given),0,0,0,0,0[9.22 µM]
Cc1sc2nc(CSc3ccccc3)nc(N3CCOCC3)c2c1C,0,0,?,0,0
O=c1oc2c(O)c(O)cc3c(=O)oc4c(O)c(O)cc1c4c23,-51.1,0,0,?,?
CCOC(=O)C1CSC(Cc2ccc(OCc3ccc([N+](=O)[O-])cc3)cc2)N1 (stereo not given),-,14.1µM,-,?,-
SMILES,IL1B secr inh,RORg inh,MCF10A rerep,VP16 counter,SW480 rereplic
CCC(C)(C)C1CCC2(CC1)NC(=S)N(c1ccccc1)N2 (stereo not given),0,?,?,?,0
NCC1O[C@@H](O[C@H]2C(O)C(O[C@@H]3C(O[C@H]4OC(CO)C(O)C(O)C4N)C(N)CC(N)[C@H]3O)O[C@@H]2CO)C(N)C(O)C1O (stereo not given in full),-,0,-,0,-
COc1ccc(C(=O)Sc2ccc(C)cc2)cc1OC,-64,0,0,0[0.365 µM],0
CCCCC(=O)Nc1cccc(NC(=S)NC(=O)C(C)C)c1,0,0,0,0,0
CCOc1ccc2nc(NS(=O)(=O)Cc3ccccc3)sc2c1,0,0,0.23µM,0,?
c1ccc(-c2nc(N3CCCC3)nc3ccccc23)cc1,0,0,23µM,0,18µM
O=C(NCCC1=CCCCC1)Nc1ccc2nsnc2c1,-94.1,0,?,0,0
Cc1ccc(-c2ccccc2NC(=O)CCl)o1,-59,0,?,0,0
COc1ccccc1Nc1nc(NCCCN(C)C)nc(N)c1[N+](=O)[O-],-63,?,0,16µM,0

# Bioassay records deposited in PubChem by National Center for Advancing Translational Sciences (NCATS).
